Results: article PMC7862700, “An all-to-all approach to the identification of sequence-specific readers for epigenetic DNA modifications on cytosine”

Assays:
Test in all cases: DAPPL (digital affinity profiling via proximity ligation, sequencing); 10 mM Tris-HCl pH 7.5, 50 mM NaCl, 1 mM DTT, 4% glycerol, room temperature, 30 min; GST-TFs on glutathione beads, 16-mer random dsDNA library, 0.1% formaldehyde crosslink after washing; high values mean tight binding
Details in all cases: protein: recombinant; tags: N-terminal GST; dsDNA, one strand shown
ELK4 = biological target: T1, ELK4 (Homo sapiens, UniProt P28324-2 1-405)
T1 sequence: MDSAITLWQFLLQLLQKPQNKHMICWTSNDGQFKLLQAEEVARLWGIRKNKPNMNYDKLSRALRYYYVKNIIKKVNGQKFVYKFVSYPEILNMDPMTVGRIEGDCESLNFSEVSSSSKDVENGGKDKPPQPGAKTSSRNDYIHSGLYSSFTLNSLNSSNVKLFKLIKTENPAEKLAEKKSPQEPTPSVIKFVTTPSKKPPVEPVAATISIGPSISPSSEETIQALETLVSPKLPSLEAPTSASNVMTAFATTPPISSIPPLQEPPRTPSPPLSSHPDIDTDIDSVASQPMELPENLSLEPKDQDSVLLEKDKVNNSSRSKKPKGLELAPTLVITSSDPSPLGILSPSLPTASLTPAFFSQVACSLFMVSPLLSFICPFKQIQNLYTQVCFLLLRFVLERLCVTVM
How it was run: (§1)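 GST fusions of human transcription factors were expressed in yeast and captured with glutathione beads. Once given DNA barcodes and pooled alongside a tag-only sample, they were incubated for 30 min at room temperature with 200 nmole of a random double-stranded 16-mer DNA library in Tris/NaCl/DTT/glycerol buffer, then washed, crosslinked (0.1% formaldehyde), proximity-ligated, PCR-amplified and sequenced on an Illumina NextSeq500. The binding signal of each hexamer is its read frequency for a factor divided by its frequency for the tag-only sample.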

ELF3 = biological target: T2, ELF3 (Homo sapiens, UniProt P78545 1-371)
T2 sequence: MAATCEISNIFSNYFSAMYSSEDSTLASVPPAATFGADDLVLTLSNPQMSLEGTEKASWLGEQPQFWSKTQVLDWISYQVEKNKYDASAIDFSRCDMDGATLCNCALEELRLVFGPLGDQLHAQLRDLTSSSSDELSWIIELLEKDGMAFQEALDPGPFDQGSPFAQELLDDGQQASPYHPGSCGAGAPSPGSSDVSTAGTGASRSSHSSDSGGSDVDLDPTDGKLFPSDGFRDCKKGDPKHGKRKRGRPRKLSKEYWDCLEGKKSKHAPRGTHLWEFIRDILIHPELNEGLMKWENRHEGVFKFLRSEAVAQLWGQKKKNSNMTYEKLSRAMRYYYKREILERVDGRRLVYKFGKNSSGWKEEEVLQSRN
How it was run: as §1

ETV1 = ETV1 (Homo sapiens, UniProt P50549 1-477)
How it was run: as §1

ERF = biological target: T3, ERF (Homo sapiens, UniProt P50548 1-548)
T3 sequence: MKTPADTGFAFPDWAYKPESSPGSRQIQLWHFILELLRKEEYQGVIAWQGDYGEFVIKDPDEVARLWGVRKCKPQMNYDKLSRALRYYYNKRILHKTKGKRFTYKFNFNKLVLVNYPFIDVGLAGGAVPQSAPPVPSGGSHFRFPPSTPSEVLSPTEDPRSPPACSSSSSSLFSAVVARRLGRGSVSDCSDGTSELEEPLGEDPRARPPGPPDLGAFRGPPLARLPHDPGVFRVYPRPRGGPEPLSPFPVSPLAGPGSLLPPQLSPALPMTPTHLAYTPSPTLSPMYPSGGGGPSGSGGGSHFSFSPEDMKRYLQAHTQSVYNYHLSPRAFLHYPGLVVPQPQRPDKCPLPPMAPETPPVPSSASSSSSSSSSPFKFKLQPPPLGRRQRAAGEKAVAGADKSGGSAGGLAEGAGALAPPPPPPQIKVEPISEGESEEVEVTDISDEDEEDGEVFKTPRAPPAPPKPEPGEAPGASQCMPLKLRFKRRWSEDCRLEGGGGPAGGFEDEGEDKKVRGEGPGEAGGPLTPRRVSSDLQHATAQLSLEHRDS
How it was run: as §1

ETV3L = biological target: T4, ETV3L (Homo sapiens, UniProt Q6ZN32 1-361)
T4 sequence: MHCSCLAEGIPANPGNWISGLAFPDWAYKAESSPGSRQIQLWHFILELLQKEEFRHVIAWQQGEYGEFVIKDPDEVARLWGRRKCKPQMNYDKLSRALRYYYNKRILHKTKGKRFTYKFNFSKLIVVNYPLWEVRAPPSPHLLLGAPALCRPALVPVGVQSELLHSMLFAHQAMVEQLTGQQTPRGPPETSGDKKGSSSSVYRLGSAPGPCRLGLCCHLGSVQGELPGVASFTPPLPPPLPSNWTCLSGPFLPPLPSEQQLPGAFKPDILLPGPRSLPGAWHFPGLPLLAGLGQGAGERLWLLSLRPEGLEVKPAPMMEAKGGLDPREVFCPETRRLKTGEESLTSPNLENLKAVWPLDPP
How it was run: as §1

ETS2 = biological target: T5, ETS2 (Homo sapiens, UniProt P15036 1-469)
T5 sequence: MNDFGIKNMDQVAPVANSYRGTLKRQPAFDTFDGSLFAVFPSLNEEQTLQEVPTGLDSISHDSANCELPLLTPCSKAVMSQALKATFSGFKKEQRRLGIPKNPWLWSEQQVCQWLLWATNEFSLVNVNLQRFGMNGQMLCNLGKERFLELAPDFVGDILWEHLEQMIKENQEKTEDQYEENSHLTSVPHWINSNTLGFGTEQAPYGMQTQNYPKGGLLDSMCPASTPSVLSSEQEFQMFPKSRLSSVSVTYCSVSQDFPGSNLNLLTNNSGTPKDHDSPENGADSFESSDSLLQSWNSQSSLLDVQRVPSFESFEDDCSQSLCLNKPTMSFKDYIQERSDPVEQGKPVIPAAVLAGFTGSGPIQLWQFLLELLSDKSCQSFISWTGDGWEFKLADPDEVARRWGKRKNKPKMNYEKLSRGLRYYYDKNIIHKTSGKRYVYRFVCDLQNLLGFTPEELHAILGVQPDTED
How it was run: as §1

SPDEF = biological target: T6, SPDEF (Homo sapiens, UniProt O95238 1-335)
T6 sequence: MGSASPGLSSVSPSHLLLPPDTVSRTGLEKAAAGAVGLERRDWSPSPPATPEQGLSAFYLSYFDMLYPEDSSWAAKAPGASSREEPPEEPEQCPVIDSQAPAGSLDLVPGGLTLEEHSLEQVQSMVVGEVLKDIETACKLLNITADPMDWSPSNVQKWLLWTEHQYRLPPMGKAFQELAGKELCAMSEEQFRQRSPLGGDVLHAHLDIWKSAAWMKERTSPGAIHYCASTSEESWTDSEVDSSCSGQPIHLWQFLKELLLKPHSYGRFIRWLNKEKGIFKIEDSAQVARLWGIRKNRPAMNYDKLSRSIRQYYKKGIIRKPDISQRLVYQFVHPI
How it was run: as §1

ETV7 = biological target: T7, ETV7 (Homo sapiens, UniProt Q9Y603 1-341)
T7 sequence: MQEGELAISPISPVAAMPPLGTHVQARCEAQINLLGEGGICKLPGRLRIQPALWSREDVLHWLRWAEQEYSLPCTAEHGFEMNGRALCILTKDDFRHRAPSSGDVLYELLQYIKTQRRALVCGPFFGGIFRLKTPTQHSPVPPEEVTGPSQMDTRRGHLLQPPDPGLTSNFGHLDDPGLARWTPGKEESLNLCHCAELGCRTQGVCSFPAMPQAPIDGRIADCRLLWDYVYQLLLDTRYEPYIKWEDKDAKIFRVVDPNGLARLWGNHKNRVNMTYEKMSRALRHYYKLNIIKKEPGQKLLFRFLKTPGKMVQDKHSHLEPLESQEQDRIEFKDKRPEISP
How it was run: as §1

ETV3 = biological target: T8, ETV3 (Homo sapiens, UniProt P41162-2 1-143)
T8 sequence: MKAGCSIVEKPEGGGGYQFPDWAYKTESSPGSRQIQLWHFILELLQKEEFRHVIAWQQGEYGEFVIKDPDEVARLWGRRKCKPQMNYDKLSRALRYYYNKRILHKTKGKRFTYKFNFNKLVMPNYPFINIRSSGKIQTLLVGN
How it was run: as §1

ETV6 = ETV6 (Homo sapiens, UniProt P41212 1-452)
How it was run: as §1

Chain of ETV6 (P41212 whole entry): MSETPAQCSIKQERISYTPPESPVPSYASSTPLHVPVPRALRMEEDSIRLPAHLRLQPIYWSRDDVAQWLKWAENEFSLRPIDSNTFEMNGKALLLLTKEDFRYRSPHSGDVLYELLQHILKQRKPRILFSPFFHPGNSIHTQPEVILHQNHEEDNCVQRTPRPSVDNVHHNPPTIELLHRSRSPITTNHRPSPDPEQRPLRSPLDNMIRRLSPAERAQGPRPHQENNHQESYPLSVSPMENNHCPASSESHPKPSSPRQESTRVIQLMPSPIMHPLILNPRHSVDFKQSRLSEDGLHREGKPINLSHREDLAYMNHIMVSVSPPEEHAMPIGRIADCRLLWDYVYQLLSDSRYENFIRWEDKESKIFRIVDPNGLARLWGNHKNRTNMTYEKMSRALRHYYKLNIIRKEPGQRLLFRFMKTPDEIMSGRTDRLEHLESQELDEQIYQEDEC
Chain of ETV1 (P50549 whole entry): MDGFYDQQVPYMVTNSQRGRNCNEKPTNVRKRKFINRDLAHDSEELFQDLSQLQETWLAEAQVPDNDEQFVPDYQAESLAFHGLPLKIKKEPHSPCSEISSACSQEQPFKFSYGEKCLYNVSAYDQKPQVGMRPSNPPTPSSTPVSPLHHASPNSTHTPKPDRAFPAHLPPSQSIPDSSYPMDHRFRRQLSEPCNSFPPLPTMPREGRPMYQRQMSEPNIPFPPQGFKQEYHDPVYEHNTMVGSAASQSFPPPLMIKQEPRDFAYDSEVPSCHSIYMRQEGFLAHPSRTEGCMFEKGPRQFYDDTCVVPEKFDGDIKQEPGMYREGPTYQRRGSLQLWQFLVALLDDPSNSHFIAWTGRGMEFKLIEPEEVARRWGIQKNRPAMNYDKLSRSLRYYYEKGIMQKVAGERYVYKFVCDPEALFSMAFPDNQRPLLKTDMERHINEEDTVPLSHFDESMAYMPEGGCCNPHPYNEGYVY

In the case of CGTTTA, the binding signal (ELK4) is reported as 1.15 fold enrichment (6-mer frequency, TF over GST control), the binding signal (ELF3) is reported as 1.09 fold enrichment (6-mer frequency, TF over GST control) and the binding signal (ETV1) is reported as 1.12 fold enrichment (6-mer frequency, TF over GST control). For the same sequence, the binding signal (ERF) was 1.05 fold enrichment (6-mer frequency, TF over GST control), the binding signal (ETV3L) was 1.1 fold enrichment (6-mer frequency, TF over GST control) and the binding signal (ETS2) was 1.16 fold enrichment (6-mer frequency, TF over GST control). For the same sequence, the binding signal (SPDEF) was 1.14 fold enrichment (6-mer frequency, TF over GST control), the binding signal (ETV7) was 1.12 fold enrichment (6-mer frequency, TF over GST control) and the binding signal (ETV3) was 1.05 fold enrichment (6-mer frequency, TF over GST control). For the same sequence, the binding signal (ETV6) was 1.14 fold enrichment (6-mer frequency, TF over GST control).
